TWEAK Fn14 block: blocks TWEAK-Fn14 interaction in a reporter cell assay; TWEAK-stimulated Fn14 reporter cells, luciferase luminescence, 8 h; inhibition, % at 10 µM; actives 2% (n = 360,000); in the data active means inhibition above about 50%
EBV LMP1 NFkB: inhibitors of Epstein-Barr LMP1-induced NF-kappaB reporter; LMP1-induced NF-kappaB luciferase reporter cells, luminescence; AID 504558; actives 0.69% (n = 350,000); inhibition, % at 12.5 µM; in the data active means inhibition above about 41%
MITF TRPM1 inh: MITF TRPM1 promoter inhibition in SK-MEL-5 cells. SK-MEL-5 TRPM1 promoter luciferase, 24 h. inhibition, % at 12.5 µM. actives 0.83% (n = 330,000). AID 488899;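 active means mean inhibition across replicates of 60% or more, whatever share of single replicates reaches that level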
Shn3 inh set2: reduces Shn3 3'UTR luciferase signal in osteoblasts | actives 0.52% (n = 360,000) | Clone20 osteoblast Shn3 3'UTR firefly luciferase, 24 h | AID 588674 | inhibition, % at 12.5 µM;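 active means mean inhibition of at least 75% with every replicate also reaching 75%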
TROY signal inh: blocks TROY-dependent signaling in reporter cells. Q293 LMP1-TROYcd NF-kB luciferase reporter, 4 h. actives 0.98% (n = 360,000). inhibition, % at 10 µM. AID 1347056;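 active means compounds whose plate-normalised and pattern-corrected inhibition of the luciferase reporter signal at the single screening dose is 50% or more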
HIF-2a block: blocks HIF-2a reporter activity; 786-0 RCC cells HIF-2a reporter, luciferase luminescence, overnight; inhibition, % at 18.8 µM; actives 0.72% (n = 360,000); AID 624352;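 active means inhibition of the luminescence signal of 40% or more relative to plate controls, in a single-dose primary screen at 18.75 µM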
Of the large screens only hits and unclear results are named; the others gave an inactive call; ! = repeats disagree. Only some compounds are listed: those with a hit (about 3.4% of all), similar ones and a draw of the others.

COc1ccc2nc(SC(C)C(=O)NC3CCCC3)[nH]c2c1 (stereo unspecified)	none
NC(=O)c1cc2ccc(O)cc2oc1=Nc1ccccc1	none
O=C(COC(=O)c1ccc2[nH]c3c(c2c1)CCCC3)Nc1ccccc1Cl	none
CCOc1ccc(N(CC(=O)NCCc2ccc(Cl)cc2)S(=O)(=O)c2c(C)[nH]c(=O)[nH]c2=O)cc1	none
COc1ccc(C(=O)NCCN(C)C)c2nc3ccccc3cc12	MITF TRPM1 inh 95.4, Shn3 inh set2 92.9
OC(c1ccc2c(c1)OCO2)c1ncc(-c2cccc(C(F)(F)F)c2)[nH]1 (stereo unspecified)	none (no result: EBV LMP1 NFkB, MITF TRPM1 inh)
CN(Cc1ccccc1)C(=O)c1[nH]c(C(F)(F)F)nc1-c1ccccc1	none (no result: EBV LMP1 NFkB, MITF TRPM1 inh)
COc1ccccc1C1c2ccc3ccccc3c2Oc2ncn(CCN(C)C)c(=N)c21 (stereo unspecified)	EBV LMP1 NFkB 47.6, MITF TRPM1 inh 69.0
O=C(NCCC1=CCCCC1)c1ccc(F)cc1	TWEAK Fn14 block 54
Cc1cc(-c2ccccc2)n(-c2cc(N/N=C/c3ccccc3O)ncn2)n1	TWEAK Fn14 block 68.7, Shn3 inh set2 89.5, HIF-2a block 47.0
O=S(=O)(Nc1ccc(F)cc1)c1ccc(NS(=O)(=O)c2cccs2)cc1	none
CN(Cc1ccccc1F)C(=O)c1ccc2c(=O)n3c(nc2c1)CCC3	none
O=C(NCc1ccc(Cl)cc1)C(=O)NCC1OCCN1S(=O)(=O)c1cc(F)ccc1F (stereo unspecified)	none
COc1ccc(-c2nn(CCC(=O)O)cc2/C=C/C(=O)O)cc1[N+](=O)[O-]	TROY signal inh 64.8
O=C(COc1ccc(Cl)cc1)Nc1ccccc1C(=O)NCc1cccnc1	none
CC1(c2ccccc2)NC(=O)N(CC(=O)Nc2ccc(C(N)=O)cc2)C1=O (stereo unspecified)	none
c1cncc(-c2nc(-c3ccc4c(c3)OCCO4)cs2)c1	TWEAK Fn14 block 52
COc1ccc(N=C(C)C2C(=O)c3ccccc3C2=O)cc1	TWEAK Fn14 block 64.2 (no result: EBV LMP1 NFkB, MITF TRPM1 inh)
COc1ccc(CN2C(=O)/C(=C/c3ccncc3)SC2=S)cc1	HIF-2a block 43
COC(=O)c1ccccc1NC(=S)NC(=O)c1ccccc1	TWEAK Fn14 block 83.5 (no result: TROY signal inh)
CC1(C)Cc2c(sc(NC(=O)c3ccc4ncsc4c3)c2C(N)=O)C(C)(C)N1	MITF TRPM1 inh 78
Cc1ccc2nc(-c3ccc(SCC(=O)N4CCc5ccccc54)nc3)[nH]c2c1	TWEAK Fn14 block 53
CCCSc1nnc(CSc2nc3ccccc3s2)n1-c1ccccc1	Shn3 inh set2 87, TROY signal inh 53
CSC1SCC2C(=O)N(C)C(C(C)C)C(=O)OCC(NC(=O)c3cnc4ccccc4n3)C(=O)NC(C)C(=O)N(C)C1C(=O)N(C)C(C(C)C)C(=O)OCC(NC(=O)c1cnc3ccccc3n1)C(=O)NC(C)C(=O)N2C (stereo unspecified)	TWEAK Fn14 block 91.5, EBV LMP1 NFkB 85.0, Shn3 inh set2 94.1, TROY signal inh 65.2, HIF-2a block 63.2
CCNC(=S)N(CCCN(C)C)Cc1cc2cc3c(cc2[nH]c1=O)OCCO3	none
CCOc1cc(N2CCOCC2)c(OCC)cc1NC(=O)COc1ncnc2ccccc12	none
CCCCn1c(N)c(N(CCC(C)C)C(=O)C2CCCC2)c(=O)[nH]c1=O	none
CC12CCC(C(=O)N/N=C/c3ccc(O)cc3O)(OC1=O)C2(C)C (stereo unspecified)	Shn3 inh set2 89
C=C1C(=O)[C@]23C[C@H]1CCC2[C@@]1(C)C(C[C@@H]3O)[C@](C)(C(=O)OC)CC[C@@H]1O (stereo partly specified)	TWEAK Fn14 block 97.7, Shn3 inh set2 99.2, TROY signal inh 59.3, HIF-2a block 98.8 (no result: EBV LMP1 NFkB, MITF TRPM1 inh)
CCCCCC(NC(=O)C1CCN(C(=O)[C@@H](NS(=O)(=O)c2ccc(C)cc2)C(C)C)CC1)C(=O)O (stereo partly specified)	none
CCc1ccccc1NC(=O)CCS(=O)(=O)c1ccc(Br)cc1	TWEAK Fn14 block 70.0
Cc1ccn2cc(-c3cc4ccccc4oc3=O)nc2c1	TWEAK Fn14 block 66.0
COc1ccc(NC(=O)CCNC(=O)Cn2ccc3ccccc3c2=O)cc1Cl	none
Cc1ccc(-c2cc(C(=O)Nc3ccc(S(=O)(=O)Nc4cc(C)on4)cc3)c3ccccc3n2)c(C)c1	none
Cn1c(=Nc2ccc(N3CCOCC3)cc2)ccc2ccccc21	TWEAK Fn14 block 72.0 (no result: TROY signal inh)
Cc1cc(C(=O)N/N=C/c2ccc(C)s2)n[nH]1	none
COc1ccc(CN2CCC(N(CCc3ccccc3)Cc3ccccc3)CC2)c(OC)c1	Shn3 inh set2 89.2
CCOC(=O)c1c(-c2ccc(C)o2)csc1NC(=O)CN1CCCCC1	TWEAK Fn14 block 54
COc1ccc(-c2ccc(N3C(c4ccsc4)=Cc4ccc(F)cc4C3c3c[nH]c4ccccc34)cc2)cc1 (stereo unspecified)	none (no result: EBV LMP1 NFkB, MITF TRPM1 inh, Shn3 inh set2)
O=C1NC(=S)SC1=Cc1ccccc1Cl	none
Cc1nn(Cc2noc(C(=O)NC3CCC(C)CC3)n2)c(C)c1Br (stereo unspecified)	Shn3 inh set2 90
CCCCc1ccc(N=N/C(C(=O)Nc2cc(OC)c(NC(C)=O)cc2OC)=C(/C)O)cc1	none
CCOc1ccc(OCc2cccc(C(=O)O)c2)cc1	EBV LMP1 NFkB 83, MITF TRPM1 inh 93, Shn3 inh set2 89, HIF-2a block 89
Cc1cc(N2CCN(C)CC2)nc2ccc(NC(=S)N3CCCCCC3)cc12	none
O=C(NCCc1ccccc1)c1cnc2ccccn2c1=O	none
Cc1ccc2nc(CCc3ccc(N)cc3)[nH]c2c1	none
CN1CCN(CC(=O)Nc2nc3c(s2)CCCC3)CC1	none
O=C(CN1C(=O)C2CC=CCC2C1=O)NCC(=O)Nc1ccc(F)c(F)c1 (stereo unspecified)	none
Cc1ccc(C(=O)NCC(=O)OCn2nnc3ccccc3c2=O)cc1	none
CC(NCc1ccc(OCc2ccc(Cl)cc2)cc1)C(O)c1ccccc1 (stereo unspecified)	Shn3 inh set2 97.0
Cc1cc(C(=O)COC(=O)c2cccn2C)c(C)n1Cc1ccco1	TWEAK Fn14 block 74.2, TROY signal inh 75.7
CCOC(=O)C(CCCOc1ccccc1)C(=O)OCC	TWEAK Fn14 block 63 (no result: TROY signal inh)
COc1cc(/C=N/Nc2ccc(C(=O)O)cc2)ccc1O	TWEAK Fn14 block 71.5
CCn1c(C)nc2cc(C(=O)OC(C(F)(F)C(F)F)C(F)(F)C(F)F)ccc21	TROY signal inh 57.0
CCN(CC(=O)Nc1ccc(OC)c(OC)c1)CC(=O)Nc1ccccc1C(F)(F)F	none
COc1cc(/C=N/NC(=O)COc2cccc(F)c2)ccc1OS(=O)(=O)c1ccc(C)cc1	TWEAK Fn14 block 51.2
O=[N+]([O-])c1ccc(-n2nnnc2-c2ccccc2)c([N+](=O)[O-])c1	TWEAK Fn14 block 87.4, MITF TRPM1 inh 97.5
CCOc1ccccc1C(=O)N/N=C/c1coc2ccc(C)cc2c1=O	none
COc1ccc(-c2cn(-c3ccc(OC)cc3)c3[n+]2-c2ccccc2CC3)cc1	MITF TRPM1 inh 69.1, Shn3 inh set2 inconclusive
CS(=O)(=O)c1ccc(NC(=O)c2cc3c(cc2Cl)N2CCCCCC2=NS3(=O)=O)cc1	none
